# According to PubChem BioAssay (NCI):
# This is part of a sample that, as a whole, favours compounds with a hit. Of some 83,000 tested, about 20% had one in any assay.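 Negative percent growth values reflect cell death: -40 means 40% of the cells present at the start died, and -100 means all died.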 Calls of active or inactive are those of the source. Rule for the calls: active = growth percent below 10; inactive = the rest.
# Test system: EKVX NSCLC
# Assay: NCI-60 one-dose screen, 48 h (100 = growth as untreated, 0 = no growth, -100 = all killed)
# Details: 10 µM unless noted
row,SMILES,growth
1,O=c1ccn(-c2ncnc3nc[nH]c23)cc1,91.4% (inactive)
2,CCN(CC)c1ccc(CNc2ccnc3ccccc23)cc1,45.3% (inactive)
3,COc1ccc(CN2CCc3c(Sc4ccccc4)nc(N)nc3C2=O)c(OC)c1,57% (inactive)
4,COc1ccc(/C=C\c2cc(OC)c(OC)c(OC)c2)cc1OC(=O)c1cccc(Cn2cc(CCOC(=O)c3cccc(Cn4nnc5c4C(=O)c4ccccc4C5=O)c3)nn2)c1,58.3% (inactive)
5,CCCCN(CCCC)C(=O)CC,105% (inactive)
6,O=C1Nc2ccc3c(c2/C1=C\c1cc2c(cc1Br)OCO2)OCO3,37.3% (inactive)
7,O=C1/C(=C/c2ccccc2)CN(C(=O)CCN2CCC(=NO)CC2)C/C1=C\c1ccccc1,1.08% (active)
8,COc1ccc2c(c1)[nH]c(=O)c1c3cc(OC)ccc3cn21,48.7% (inactive)
9,COc1ccc(Nc2nc(N)nc3c2CCN(Cc2ccc(OC)cc2OC)C3=O)cc1,81.5% (inactive)
10,Cn1ccc(=O)c(S(N)(=O)=O)c1,89.3% (inactive)
11,Cc1cc(N/N=C/c2nc(-c3ccccc3)oc2C)c2cc(Br)ccc2n1,107% (inactive)
12,Cc1nn(-c2ccc([N+](=O)[O-])cc2)c2ncnc(NCCc3ccccc3)c12,52.6% (inactive)
13,CCN(CC)CCC(CNc1ccnc2cc(Cl)ccc12)c1ccc(Cl)cc1 (stereo not given),67.4% (inactive)
14,OC(c1cc2cc(Br)ccc2c2cc(Br)ccc12)C1CCCCN1 (stereo not given),-70.7% (active)
15,C=C1CCC2C3(C)COC(c4c(OC)cccc4OC)OC3CCC2(C)C1C/C=C1/C(=O)OCC1O (stereo not given),96.5% (inactive)
